PubChem BioAssay (EPA / NIEHS)
Inconclusive results are not listed. Where a structure was tested more than once in an assay, its records may differ in their call. Activity calls are given as the source filed them. The calls were made as follows: active = hit-call score of the fitted dose curve at least 0.9, where 1 is the maximum; inconclusive = response in the unintended direction; inactive = score below 0.9. Where a SMILES comes first, the peptide text is derived from it. Bridges are numbered along the chain shown (N, C = ends). [ ]: non-standard residue; d: D form. Orn = NCCC[C@H](N)C(=O)O; Mpa = O=C(O)CCS

The molecules below were run against Cellular tumor antigen p53 (Homo sapiens) (UniProt P04637) (assay: TOX21_p53_BLA_p2_ratio: Tox21 HCT-116 p53 Agonism Beta-lactamase Assay, Ratio, Phase 2 (AID 2283592)).
Cellular tumor antigen p53 (Homo sapiens), sequence (P04637 whole entry, looked up, the tested form may be a part): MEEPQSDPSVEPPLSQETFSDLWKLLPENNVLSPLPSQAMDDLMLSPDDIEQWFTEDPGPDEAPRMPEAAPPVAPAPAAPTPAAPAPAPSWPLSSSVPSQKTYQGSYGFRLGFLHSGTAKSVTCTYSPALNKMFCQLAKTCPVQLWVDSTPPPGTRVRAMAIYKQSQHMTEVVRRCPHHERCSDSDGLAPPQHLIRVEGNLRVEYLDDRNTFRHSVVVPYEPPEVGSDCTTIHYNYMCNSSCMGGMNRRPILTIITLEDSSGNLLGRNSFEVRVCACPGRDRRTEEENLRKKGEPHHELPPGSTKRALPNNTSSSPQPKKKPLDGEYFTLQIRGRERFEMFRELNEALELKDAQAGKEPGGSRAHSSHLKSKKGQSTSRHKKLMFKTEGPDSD
Source text: TOX21_p53_BLA_p2 is a cell-based, single-readout assay that uses HCT116, a human intestinal cell line, […] in a 1536-well plate.TOX21_p53_BLA_p2_ratio is an assay readout measuring reporter gene via receptor activity and designed using inducible reporter (beta lactamase induction) detected with GAL4 b-lactamase reporter gene. The signal is derived from the ratio of cleaved (ch2) to uncleaved (ch1) reporter gene substrate used as the measure of target activity.Data from the assay component TOX21_p53_BLA_p2_ratio was analyzed into 1 assay endpoint. This assay endpoint, TOX21_p53_BLA_p2_ratio, was analyzed in the positive analysis fitting direction relative to DMSO as the negative control and baseline of activity. Using a type of inducible reporter, gain-of-signal activity can be used to understand changes in the reporter gene as they relate to the gene TP53. Furthermore, this assay endpoint can be referred to as a primary readout, because this assay has produced multiple assay endpoints and this ratio serves a reporter gene function to understand target activity. To generalize the intended target to other relatable targets, this assay endpoint is annotated to the DNA binding intended target family, where the subfamily is tumor suppressor.
Thawing Method: Place 14 mL of pre-warmed thaw medium into a 15 mL of conical tub. Remove the vial of cells to be thawed from liquid nitrogen and thaw rapidly by placing at 37C in a water bath with gentle agitation for 1-2 minutes. Decontaminate the vial by wiping with 70% ethanol before opening in a biological safety cabinet. Transfer the vial contents drop-wise into 14 mL of thaw medium in a sterile 15-mL conical tub. Centrifuge cells at 900 rpm for 4 minutes and resuspend in thaw medium. Transfer contents to the T75 tissue culture flask containing Thaw Medium and place flask in a humidified 37C/5% CO2 incubator. Switch to growth medium at first passage.Propagation Method: Aspirate medium, rinse once in DPBS, add 0.25% Trypsin/EDTA and swirl to coat the cell evenly. Add an equal volume of Growth Medium to inactivate Trypsin after 2-3 minutes incubation at 37C. Centrifuge cells at 900 rpm for 4 minutes and resuspend in growth medium. Cell should be passage or fed at least twice a week.Assay Protocol: Harvest cells from culture in growth medium and resuspend in assay medium. 2.2 Dispense 4000 cells/5 uL/well into 1536-well black/clear bottom plates using a Multidrop dispenser. After the cells were incubated at 37C for 5 hours, 23 nL of compounds dissolved in DMSO were transferred to the assay plate by a PinTool resulting in a 217-fold dilution. Incubate the plates for 16 hours at 37C, 5% CO2. Add 1 uL of 6X LiveBLAzer FRET B/G (CCF4-AM) Substrate Mixture to each well using a BioRAPTR dispenser and incubate the plates at room temperature for 2 hours. Measure fluorescence intensity at 460 and 530 nm emission and 405 nm excitation by an Envision detector. Data is expressed as the ratio of 460nm/530nm emissions. Add 4 uL of Cell-titer Glo to each well using BioRAPTR and incubate the plates at room temperature for 2 hours. Measure fluorescence intensity by a VewLux plate reader.
`Clc1ccc(COC(Cn2ccnc2)c2ccc(Cl)cc2Cl)c(Cl)c1` (stereo not given) was tested, and the AC50 was 17.3 µM (active).
With `CCN[C@@H]1C[C@H](N)[C@@H](OC2OC(CN)=CCC2N)[C@H](O)[C@H]1O[C@H]1OC[C@](C)(O)[C@H](NC)[C@H]1O` (stereo not given in full) the outcome was “inactive”.
For `CCCCCCCCCCCCCC[N+](C)(C)Cc1ccccc1`, the outcome was “inactive”.
`NCCS` was tested, and the outcome was “inactive”.
In the case of `CC[N+](CC)(CC)CCOc1ccc(/C=C/c2ccccc2)cc1`, the outcome is reported as “inactive”.
In the case of `O=S(=O)(O)Oc1ccc(C(c2ccc(OS(=O)(=O)O)cc2)c2ccccn2)cc1`, the outcome is reported as “inactive”.
With `Nc1c(N=Nc2ccc(-c3ccc(N=Nc4cc(S(=O)(=O)O)c5ccccc5c4N)cc3)cc2)cc(S(=O)(=O)O)c2ccccc12` the outcome was “inactive”.
With `Cc1nc2ccccn2c(=O)c1CCN1CCC(C(=O)c2ccc(F)cc2)CC1` the outcome was “inactive”.
For `O=C1[C@H]2CCCC[C@H]2C(=O)N1CCCCN1CCN(c2nsc3ccccc23)CC1`, the outcome was “inactive”.
`O=C1CCCCO1` was tested, and the outcome was “inactive”.
`CC[N+]1(CC)CCC(=C(c2ccccc2)c2ccccc2)C1C` (stereo not given) was tested, and the outcome was “inactive”.
`CC(C)CC(=O)O` was tested, and the outcome was “inactive”.
In the case of `COc1ccc(C(=O)N2CCN(CC(=O)N3CCOCC3)CC2)cc1`, the outcome is reported as “inactive”.
With `C=COCC(C)C` the outcome was “inactive”.
For `COC(=O)CCC(=O)CN`, the outcome was “inactive”.
For `CC(C)CCCC(C)N` (stereo not given), the outcome was “inactive”.
With `COc1ccc(C)cc1` the outcome was “inactive”.
In the case of `CCCCCCCCNC(C)C(O)c1ccc(SC(C)C)cc1` (stereo not given), the AC50 is reported as 35.8 µM (active).
In the case of `Cc1cccc2c1cc1ccc3cccc4ccc2c1c34`, the AC50 is reported as 0.801 µM (active).
For `Cc1ccc(C(=O)C(C)CN2CCCCC2)cc1` (stereo not given), the outcome was “inactive”.
`OCCOCCN1CCN(C(c2ccccc2)c2ccc(Cl)cc2)CC1` (stereo not given) was tested, and the AC50 was 0.000306 µM (active) and the outcome was “inactive”.
In the case of `CCCC/C=C/CCCCO`, the outcome is reported as “inactive”.
For `NC(N)=NN=Cc1c(Cl)cccc1Cl`, the outcome was “inactive”.
For `O=Cc1ccc(Cl)c(Cl)c1`, the outcome was “inactive”.
In the case of `CC1(C)S[C@@H]2[C@H](NC(=O)[C@H](N)c3ccccc3)C(=O)N2[C@H]1C(=O)O`, the outcome is reported as “inactive”.
For `CCC(=O)OCc1ccc(OC)cc1`, the outcome was “inactive”.
`CC[C@@H]([C@H](C)O)n1ncn(-c2ccc(N3CCN(c4ccc(OC[C@@H]5CO[C@@](Cn6cncn6)(c6ccc(F)cc6F)C5)cc4)CC3)cc2)c1=O` was tested, and the outcome was “inactive”.
For `COC(=O)C[C@](O)(CCCC(C)(C)O)C(=O)O[C@@H]1C(OC)=CC23CCCN2CCc2cc4c(cc2[C@H]13)OCO4` (stereo not given in full), the outcome was “inactive” and the AC50 was 0.0202 µM (active).
With `O=C1NC(=O)[C@@H]2CC=CC[C@H]12` the outcome was “inactive”.
For `CCC(=O)C(=O)CC`, the outcome was “inactive”.
In the case of `Cc1nccn1CC1CCc2c(c3ccccc3n2C)C1=O` (stereo not given), the outcome is reported as “inactive”.
For `CC1=NN(c2cc(Cl)c(S(=O)(=O)O)cc2Cl)C(=O)C1N=Nc1ccc(S(=O)(=O)O)cc1` (stereo not given), the outcome was “inactive”.
With `O=C(O)c1ccccc1S` the outcome was “inactive”.
In the case of `Nc1nnc(-c2cccc(Cl)c2Cl)c(N)n1`, the outcome is reported as “inactive”.
`CCOc1ccc(C[C@H]2NC(=O)CCSSC[C@@H](C(=O)N3CCC[C@H]3C(=O)N[C@@H](CCCN)C(=O)NCC(N)=O)NC(=O)[C@H](CC(N)=O)NC(=O)[C@H]([C@@H](C)O)NC(=O)[C@H]([C@@H](C)CC)NC2=O)cc1` ([Mpa][dY](Et)ITNCP[Orn]G-NH2; disulfide 1-6) was tested, and the outcome was “inactive”.
With `COc1ccc2cc3[n+](cc2c1OC)CCc1cc2c(cc1-3)OCO2` the outcome was “inactive” and the AC50 was 4.58 µM (active).
With `CCOc1cc([N+](=O)[O-])c(OCC)cc1N1CCOCC1` the outcome was “inactive”.
